Data from PMC7862700, “An all-to-all approach to the identification of sequence-specific readers for epigenetic DNA modifications on cytosine”.

Experiments:
Assay in all cases: DAPPL (digital affinity profiling via proximity ligation, sequencing); 10 mM Tris-HCl pH 7.5, 50 mM NaCl, 1 mM DTT, 4% glycerol, room temperature, 30 min; GST-TFs on glutathione beads, 16-mer random dsDNA library, 0.1% formaldehyde crosslink after washing; high values mean tight binding
Conditions in all cases: protein: recombinant; tags: N-terminal GST; dsDNA, one strand shown
FLI1 = molecular target: T1, FLI1 (Homo sapiens, UniProt Q01543 1-452)
T1 sequence: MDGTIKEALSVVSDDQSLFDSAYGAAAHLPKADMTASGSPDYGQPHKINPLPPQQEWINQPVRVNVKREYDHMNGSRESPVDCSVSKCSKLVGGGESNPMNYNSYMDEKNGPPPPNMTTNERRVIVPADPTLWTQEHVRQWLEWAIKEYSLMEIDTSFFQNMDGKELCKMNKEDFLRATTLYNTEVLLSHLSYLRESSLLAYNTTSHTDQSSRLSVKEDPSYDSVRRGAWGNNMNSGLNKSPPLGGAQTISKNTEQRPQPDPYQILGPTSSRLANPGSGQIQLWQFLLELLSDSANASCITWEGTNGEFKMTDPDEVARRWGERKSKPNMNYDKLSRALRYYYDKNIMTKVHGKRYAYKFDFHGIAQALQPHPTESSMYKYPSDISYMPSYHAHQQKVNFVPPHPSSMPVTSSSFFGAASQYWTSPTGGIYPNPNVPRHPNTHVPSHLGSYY
Summary of the method: (§1)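 Human transcription factors carrying a GST fusion were produced in yeast, bound to glutathione beads, tagged with DNA barcodes and pooled together with a tag-only sample. Each pool was held with 200 nmole of a random double-stranded 16-mer DNA library in Tris/NaCl/DTT/glycerol buffer for 30 min at room temperature, then washed, crosslinked in 0.1% formaldehyde, proximity-ligated with BsaI/T4 ligase (1 h, 37 °C), PCR-amplified and sequenced on an Illumina NextSeq500. Binding signal is the read frequency of each hexamer for a given factor divided by its frequency in the tag-only sample.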

SPIC = molecular target: T2, SPIC (Homo sapiens, UniProt Q8N5J4 1-248)
T2 sequence: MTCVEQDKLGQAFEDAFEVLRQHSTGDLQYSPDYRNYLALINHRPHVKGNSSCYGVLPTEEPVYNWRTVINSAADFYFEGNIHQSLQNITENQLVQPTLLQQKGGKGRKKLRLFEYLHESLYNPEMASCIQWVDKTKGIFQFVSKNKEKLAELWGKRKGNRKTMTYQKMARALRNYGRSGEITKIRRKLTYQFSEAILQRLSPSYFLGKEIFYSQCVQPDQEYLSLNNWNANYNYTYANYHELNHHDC
Summary of the method: as §1

ELK4 = molecular target: T3, ELK4 (Homo sapiens, UniProt P28324-2 1-405)
T3 sequence: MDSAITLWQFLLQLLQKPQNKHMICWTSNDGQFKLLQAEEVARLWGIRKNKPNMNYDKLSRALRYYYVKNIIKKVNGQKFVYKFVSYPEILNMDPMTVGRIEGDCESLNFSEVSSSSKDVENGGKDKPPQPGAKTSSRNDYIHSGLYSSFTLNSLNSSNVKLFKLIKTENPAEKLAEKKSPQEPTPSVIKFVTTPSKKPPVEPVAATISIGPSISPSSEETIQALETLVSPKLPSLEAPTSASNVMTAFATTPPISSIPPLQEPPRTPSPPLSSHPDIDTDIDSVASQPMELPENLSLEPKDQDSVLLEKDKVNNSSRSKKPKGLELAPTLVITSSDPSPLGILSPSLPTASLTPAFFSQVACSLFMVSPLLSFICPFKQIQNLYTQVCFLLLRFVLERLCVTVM
Summary of the method: as §1

GABPA = molecular target: T4, GABPA (Homo sapiens, UniProt Q06546 1-454)
T4 sequence: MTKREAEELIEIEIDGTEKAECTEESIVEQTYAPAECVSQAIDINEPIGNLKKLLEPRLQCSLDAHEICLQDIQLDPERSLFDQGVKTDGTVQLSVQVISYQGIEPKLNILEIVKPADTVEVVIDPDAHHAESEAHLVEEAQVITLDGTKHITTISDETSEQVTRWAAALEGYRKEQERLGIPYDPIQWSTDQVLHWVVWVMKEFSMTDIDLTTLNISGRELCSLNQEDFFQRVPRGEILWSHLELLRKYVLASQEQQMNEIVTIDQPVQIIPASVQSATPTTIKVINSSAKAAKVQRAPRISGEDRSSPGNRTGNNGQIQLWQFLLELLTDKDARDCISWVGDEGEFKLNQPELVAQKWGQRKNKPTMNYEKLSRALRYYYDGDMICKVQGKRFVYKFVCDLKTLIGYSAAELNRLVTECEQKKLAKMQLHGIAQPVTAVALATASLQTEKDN
Summary of the method: as §1

ERG = molecular target: T5, ERG (Homo sapiens, UniProt P11308 1-479)
T5 sequence: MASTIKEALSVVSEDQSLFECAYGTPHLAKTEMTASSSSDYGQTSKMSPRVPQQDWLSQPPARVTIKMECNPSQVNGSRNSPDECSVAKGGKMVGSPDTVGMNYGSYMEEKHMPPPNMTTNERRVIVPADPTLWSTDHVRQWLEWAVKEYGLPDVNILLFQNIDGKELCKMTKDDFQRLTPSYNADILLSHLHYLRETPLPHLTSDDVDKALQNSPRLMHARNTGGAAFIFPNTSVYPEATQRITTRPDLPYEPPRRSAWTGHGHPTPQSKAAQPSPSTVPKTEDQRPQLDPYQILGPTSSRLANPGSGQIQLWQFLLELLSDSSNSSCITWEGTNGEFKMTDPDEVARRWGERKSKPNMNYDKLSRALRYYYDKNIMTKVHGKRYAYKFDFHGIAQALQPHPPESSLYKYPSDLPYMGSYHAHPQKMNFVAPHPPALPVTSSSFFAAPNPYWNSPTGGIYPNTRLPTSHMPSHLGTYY
Summary of the method: as §1

ELF1 = ELF1 (Homo sapiens, UniProt P32519 1-619)
Sequence of ELF1 (P32519 whole entry): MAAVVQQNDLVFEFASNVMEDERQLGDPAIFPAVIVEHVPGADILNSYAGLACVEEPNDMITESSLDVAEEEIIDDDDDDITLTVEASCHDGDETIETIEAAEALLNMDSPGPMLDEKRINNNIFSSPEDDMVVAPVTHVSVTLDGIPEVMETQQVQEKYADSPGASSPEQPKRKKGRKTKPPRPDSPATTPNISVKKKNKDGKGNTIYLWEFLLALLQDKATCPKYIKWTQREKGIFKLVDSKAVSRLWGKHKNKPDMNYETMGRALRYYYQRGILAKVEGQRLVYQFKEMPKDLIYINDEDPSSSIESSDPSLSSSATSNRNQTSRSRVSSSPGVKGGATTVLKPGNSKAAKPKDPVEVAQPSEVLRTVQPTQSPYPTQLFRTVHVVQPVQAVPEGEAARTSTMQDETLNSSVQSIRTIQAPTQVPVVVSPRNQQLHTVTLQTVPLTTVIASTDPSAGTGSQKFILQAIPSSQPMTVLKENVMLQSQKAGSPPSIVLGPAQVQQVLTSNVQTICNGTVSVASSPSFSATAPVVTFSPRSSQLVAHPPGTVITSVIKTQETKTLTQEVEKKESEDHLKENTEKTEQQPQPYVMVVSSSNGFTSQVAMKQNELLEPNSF
Summary of the method: as §1

SPI1 = SPI1 (Homo sapiens, UniProt P17947 1-270)
Summary of the method: as §1

SPIB = SPIB (Homo sapiens, UniProt Q01892 1-262)
Sequence of SPIB (Q01892 whole entry): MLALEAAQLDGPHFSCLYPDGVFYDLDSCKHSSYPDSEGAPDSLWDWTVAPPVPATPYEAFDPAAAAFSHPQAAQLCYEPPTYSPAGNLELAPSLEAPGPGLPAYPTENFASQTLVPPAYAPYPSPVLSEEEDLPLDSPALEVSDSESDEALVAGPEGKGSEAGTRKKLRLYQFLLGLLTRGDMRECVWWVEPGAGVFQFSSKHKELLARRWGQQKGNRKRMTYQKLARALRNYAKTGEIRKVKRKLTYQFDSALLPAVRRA
Summary of the method: as §1

ELF4 = ELF4 (Homo sapiens, UniProt Q99607 1-663)
Sequence of ELF4 (Q99607 whole entry): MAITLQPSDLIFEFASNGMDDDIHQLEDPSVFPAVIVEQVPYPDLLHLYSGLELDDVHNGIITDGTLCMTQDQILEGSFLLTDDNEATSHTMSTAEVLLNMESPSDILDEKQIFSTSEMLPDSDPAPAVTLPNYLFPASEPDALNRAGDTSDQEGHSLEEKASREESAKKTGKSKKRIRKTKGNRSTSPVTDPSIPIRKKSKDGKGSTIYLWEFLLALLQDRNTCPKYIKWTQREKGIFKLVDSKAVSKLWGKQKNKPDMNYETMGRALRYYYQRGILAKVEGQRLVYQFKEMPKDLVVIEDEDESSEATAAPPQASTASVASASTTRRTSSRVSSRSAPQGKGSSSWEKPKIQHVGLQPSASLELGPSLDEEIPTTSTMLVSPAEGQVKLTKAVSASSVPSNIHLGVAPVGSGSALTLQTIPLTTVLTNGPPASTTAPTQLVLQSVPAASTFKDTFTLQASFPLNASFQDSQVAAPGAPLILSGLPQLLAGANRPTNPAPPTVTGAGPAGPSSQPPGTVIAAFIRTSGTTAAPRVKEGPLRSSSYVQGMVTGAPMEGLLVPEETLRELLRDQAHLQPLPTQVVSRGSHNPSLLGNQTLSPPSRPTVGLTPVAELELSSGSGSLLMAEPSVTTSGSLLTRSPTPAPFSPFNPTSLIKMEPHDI
Summary of the method: as §1

ETV2 = molecular target: T6, ETV2 (Homo sapiens, UniProt O00321 1-342)
T6 sequence: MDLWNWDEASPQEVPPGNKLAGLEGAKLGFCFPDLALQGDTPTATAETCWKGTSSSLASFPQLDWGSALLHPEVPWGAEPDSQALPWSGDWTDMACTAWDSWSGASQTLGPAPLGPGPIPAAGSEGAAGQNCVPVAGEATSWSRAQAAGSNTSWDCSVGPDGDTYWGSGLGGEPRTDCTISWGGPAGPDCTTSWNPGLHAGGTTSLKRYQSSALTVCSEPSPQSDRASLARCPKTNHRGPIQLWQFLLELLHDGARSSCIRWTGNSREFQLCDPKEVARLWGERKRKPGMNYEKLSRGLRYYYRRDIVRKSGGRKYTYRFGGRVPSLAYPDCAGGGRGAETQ
Summary of the method: as §1

ELF3 = molecular target: T7, ELF3 (Homo sapiens, UniProt P78545 1-371)
T7 sequence: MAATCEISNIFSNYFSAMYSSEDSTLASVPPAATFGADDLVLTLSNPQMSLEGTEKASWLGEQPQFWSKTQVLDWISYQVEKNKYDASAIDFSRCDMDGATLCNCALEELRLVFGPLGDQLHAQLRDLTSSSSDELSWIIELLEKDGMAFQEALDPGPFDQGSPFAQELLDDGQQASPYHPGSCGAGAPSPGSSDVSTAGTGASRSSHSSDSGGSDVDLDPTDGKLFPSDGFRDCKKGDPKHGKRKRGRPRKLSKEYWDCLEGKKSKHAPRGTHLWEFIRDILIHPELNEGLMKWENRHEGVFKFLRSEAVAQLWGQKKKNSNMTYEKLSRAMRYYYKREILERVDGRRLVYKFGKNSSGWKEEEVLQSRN
Summary of the method: as §1

ETV1 = ETV1 (Homo sapiens, UniProt P50549 1-477)
Sequence of ETV1 (P50549 whole entry): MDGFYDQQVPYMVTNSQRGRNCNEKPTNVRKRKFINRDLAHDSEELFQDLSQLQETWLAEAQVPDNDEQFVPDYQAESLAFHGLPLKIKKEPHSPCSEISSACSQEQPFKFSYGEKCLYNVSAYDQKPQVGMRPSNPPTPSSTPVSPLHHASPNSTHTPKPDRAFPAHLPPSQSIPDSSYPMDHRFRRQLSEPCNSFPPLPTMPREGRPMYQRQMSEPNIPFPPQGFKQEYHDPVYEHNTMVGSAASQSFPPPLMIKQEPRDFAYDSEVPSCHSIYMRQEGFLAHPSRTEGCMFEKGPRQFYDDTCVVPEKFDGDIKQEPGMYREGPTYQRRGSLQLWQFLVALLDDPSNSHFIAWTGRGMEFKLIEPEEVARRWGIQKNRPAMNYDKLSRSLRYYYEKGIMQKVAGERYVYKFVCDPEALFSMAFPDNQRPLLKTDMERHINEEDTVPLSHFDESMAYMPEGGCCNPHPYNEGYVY
Summary of the method: as §1

ERF = molecular target: T8, ERF (Homo sapiens, UniProt P50548 1-548)
T8 sequence: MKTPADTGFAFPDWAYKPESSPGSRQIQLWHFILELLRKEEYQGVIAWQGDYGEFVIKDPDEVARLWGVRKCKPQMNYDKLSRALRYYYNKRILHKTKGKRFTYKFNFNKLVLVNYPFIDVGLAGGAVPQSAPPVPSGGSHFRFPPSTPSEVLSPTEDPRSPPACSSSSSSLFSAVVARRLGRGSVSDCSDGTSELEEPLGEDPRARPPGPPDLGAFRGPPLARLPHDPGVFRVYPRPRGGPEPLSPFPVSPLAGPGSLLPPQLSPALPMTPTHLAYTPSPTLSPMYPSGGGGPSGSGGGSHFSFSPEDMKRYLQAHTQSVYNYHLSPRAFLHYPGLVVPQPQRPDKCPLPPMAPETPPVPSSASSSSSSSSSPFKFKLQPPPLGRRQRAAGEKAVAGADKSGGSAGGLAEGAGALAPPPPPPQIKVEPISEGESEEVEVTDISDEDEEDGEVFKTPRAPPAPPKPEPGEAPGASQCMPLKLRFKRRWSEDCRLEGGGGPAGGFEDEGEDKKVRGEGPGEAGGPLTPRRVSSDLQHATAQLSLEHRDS
Summary of the method: as §1

ETV3L = molecular target: T9, ETV3L (Homo sapiens, UniProt Q6ZN32 1-361)
T9 sequence: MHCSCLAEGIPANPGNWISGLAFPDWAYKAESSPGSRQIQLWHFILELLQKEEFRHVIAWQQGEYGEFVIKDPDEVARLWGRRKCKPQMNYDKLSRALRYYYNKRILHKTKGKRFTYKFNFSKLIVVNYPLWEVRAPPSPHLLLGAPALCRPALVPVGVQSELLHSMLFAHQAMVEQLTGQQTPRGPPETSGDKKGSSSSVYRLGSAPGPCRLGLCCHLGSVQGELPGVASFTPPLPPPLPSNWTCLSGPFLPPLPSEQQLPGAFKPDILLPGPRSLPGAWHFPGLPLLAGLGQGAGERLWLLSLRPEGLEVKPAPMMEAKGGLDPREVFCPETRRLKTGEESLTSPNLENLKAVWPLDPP
Summary of the method: as §1

ETS2 = molecular target: T10, ETS2 (Homo sapiens, UniProt P15036 1-469)
T10 sequence: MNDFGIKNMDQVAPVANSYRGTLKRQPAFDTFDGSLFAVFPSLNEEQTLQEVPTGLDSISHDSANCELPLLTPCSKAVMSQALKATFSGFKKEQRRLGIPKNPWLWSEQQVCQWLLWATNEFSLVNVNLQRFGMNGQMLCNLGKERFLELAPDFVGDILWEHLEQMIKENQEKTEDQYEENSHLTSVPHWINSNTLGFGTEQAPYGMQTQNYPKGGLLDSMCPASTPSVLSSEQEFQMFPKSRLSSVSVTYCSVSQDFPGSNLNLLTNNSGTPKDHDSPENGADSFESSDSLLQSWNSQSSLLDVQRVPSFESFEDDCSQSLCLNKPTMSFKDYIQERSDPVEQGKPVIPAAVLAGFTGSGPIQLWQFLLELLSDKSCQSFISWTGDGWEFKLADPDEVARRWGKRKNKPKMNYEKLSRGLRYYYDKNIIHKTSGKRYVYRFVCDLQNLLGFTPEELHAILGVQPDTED
Summary of the method: as §1

ELF5 = molecular target: T11, ELF5 (Homo sapiens, UniProt Q9UKW6-2 1-255)
T11 sequence: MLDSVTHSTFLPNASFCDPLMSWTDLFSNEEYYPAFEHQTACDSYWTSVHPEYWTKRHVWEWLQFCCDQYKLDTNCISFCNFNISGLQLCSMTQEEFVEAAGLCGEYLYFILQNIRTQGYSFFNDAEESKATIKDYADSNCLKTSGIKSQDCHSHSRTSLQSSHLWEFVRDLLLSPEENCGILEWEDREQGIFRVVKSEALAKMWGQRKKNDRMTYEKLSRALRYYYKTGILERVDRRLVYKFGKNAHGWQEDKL
Summary of the method: as §1

ETV3 = molecular target: T12, ETV3 (Homo sapiens, UniProt P41162-2 1-143)
T12 sequence: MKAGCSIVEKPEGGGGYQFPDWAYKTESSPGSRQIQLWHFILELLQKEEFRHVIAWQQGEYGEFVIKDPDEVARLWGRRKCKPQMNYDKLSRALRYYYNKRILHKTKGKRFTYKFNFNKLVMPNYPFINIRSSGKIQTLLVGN
Summary of the method: as §1

ETV6 = ETV6 (Homo sapiens, UniProt P41212 1-452)
Sequence of ETV6 (P41212 whole entry): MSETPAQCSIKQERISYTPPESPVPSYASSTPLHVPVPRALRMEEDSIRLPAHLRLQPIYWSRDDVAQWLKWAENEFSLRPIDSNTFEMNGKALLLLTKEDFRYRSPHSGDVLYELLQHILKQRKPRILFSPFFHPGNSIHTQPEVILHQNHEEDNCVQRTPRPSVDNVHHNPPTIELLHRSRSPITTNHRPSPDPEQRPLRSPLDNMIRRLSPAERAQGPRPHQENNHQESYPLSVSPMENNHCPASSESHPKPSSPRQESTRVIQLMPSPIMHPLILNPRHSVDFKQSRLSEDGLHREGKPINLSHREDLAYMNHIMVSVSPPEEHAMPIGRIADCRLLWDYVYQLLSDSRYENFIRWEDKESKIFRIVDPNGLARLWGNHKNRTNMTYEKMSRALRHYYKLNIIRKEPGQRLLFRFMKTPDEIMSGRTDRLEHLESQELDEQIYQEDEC
Summary of the method: as §1

Row | Sequence | binding signal (FLI1) | binding signal (SPIC) | binding signal (ELK4) | binding signal (GABPA) | binding signal (ERG) | binding signal (ELF1) | binding signal (SPI1) | binding signal (SPIB) | binding signal (ELF4) | binding signal (ETV2) | binding signal (ELF3) | binding signal (ETV1) | binding signal (ERF) | binding signal (ETV3L) | binding signal (ETS2) | binding signal (ELF5) | binding signal (ETV3) | binding signal (ETV6)
1 | CTTGAG | 1.08 fold enrichment (6-mer frequency, TF over GST control) | 1.12 fold enrichment (6-mer frequency, TF over GST control) | 1.05 fold enrichment (6-mer frequency, TF over GST control) |  |  |  |  |  |  |  |  |  |  |  |  |  |  | 
2 | TGTCAA | 1.02 fold enrichment (6-mer frequency, TF over GST control) |  | 1.11 fold enrichment (6-mer frequency, TF over GST control) | 1.01 fold enrichment (6-mer frequency, TF over GST control) | 1.05 fold enrichment (6-mer frequency, TF over GST control) | 1.05 fold enrichment (6-mer frequency, TF over GST control) | 1 fold enrichment (6-mer frequency, TF over GST control) | 1.02 fold enrichment (6-mer frequency, TF over GST control) | 1.08 fold enrichment (6-mer frequency, TF over GST control) | 1 fold enrichment (6-mer frequency, TF over GST control) | 1.15 fold enrichment (6-mer frequency, TF over GST control) | 1.06 fold enrichment (6-mer frequency, TF over GST control) | 1.07 fold enrichment (6-mer frequency, TF over GST control) | 1.07 fold enrichment (6-mer frequency, TF over GST control) | 1.03 fold enrichment (6-mer frequency, TF over GST control) | 1.01 fold enrichment (6-mer frequency, TF over GST control) | 1.08 fold enrichment (6-mer frequency, TF over GST control) | 1.04 fold enrichment (6-mer frequency, TF over GST control)
